# Where “and” joins values, the source holds several entries; their conditions need not be identical. Equal values may be shown once. For some assays here: Entries with a potency or affinity are not part of this list. Calls of active or inactive are those of the source.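 How the source made its calls, unless noted: active means compounds killing one labelled cell type while sparing the other, by normalised counts and ratio limits, not self-fluorescent; inactive means the rest.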
# Assays:
# [1] = circadian clock period modulators, cell-based, LOPAC library, luminescence reporter (AID 2774; call rule not given here;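 further: values are relative to mean of DMSO wells on each plate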); conditions: circadian reporter cells, at 7 µM, actives lie on both sides
# [2] = tested on: Hepatitis C virus NS3 helicase; assay: HCV NS3 helicase inhibitors, primary screen, biochemical, fluorescence polarization, LOPAC1280 library (AID 687035; in the data active means inhibition above about 37%); conditions: Purified HCV NS3 helicase, Cy5-dT15 ssDNA binding fluorescence polarization; stronger effect = higher value; concentration not given here
# [3] = Cy5 fluorescence quenching or enhancement artefacts, artefact control for HCV NS3 helicase inhibitor project, biochemical, LOPAC1280 (AID 687037; call rule not given here); conditions: Cy5-DNA-NS3h complex fluorescence interference counterscreen
# [4] = differential killing of epithelial or mesenchymal cells, primary screen, imaging, PC-3E GFP, TEM4-18 mCherry, co-culture (AID 1345086); conditions: imaging cell counts, at 1 µM; for red/green cell ratio (normalised): actives lie on both sides;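 on all read-outs here: cells exposed to compound for 72 h before imaging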;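 on red/green cell ratio (normalised): normalised mesenchymal count divided by normalised epithelial count so high means epithelial killing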
# [5] = tested on: Aerobactin synthetase IucA (Klebsiella pneumoniae, hypervirulent); assay: IucA enzyme inhibition, biochemical, LOPAC library, absorbance readout (AID 1346212; call rule not given here;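 further: 100% = no compound wells and 0% = no enzyme wells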); conditions: IucA enzyme assay, absorbance (OD) readout; stronger effect = lower value; concentration not given here
# [6] = sensitizers of A549 cells to miR-34 induction, primary screen, imaging, A549 dox-inducible miR-34, nuclei and caspase counts (AID 1347080;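 active means compounds whose cell count with miR-34 switched on is under 0.7 times the count with it off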); conditions: A549 miR-34 inducible, Hoechst nuclei count, 48 h
# [7] = phospholipid biosynthesis inhibitors in animal cells, primary screen, cell-based, LOPAC library, screen 4 (AID 1347384; call rule not given here); conditions: phospholipid biosynthesis inhibition screen, at 10 µM
# [8] = viability rescue of complex I mutant cybrids, primary screen, cell-based, galactose medium, ATP luminescence (AID 1645843;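 active means z-score of at least 1.8 in each of two replicates, scored against plate mean and spread of sample wells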;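 further: positive z means more ATP and so rescue of galactose-driven cybrid death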); conditions: complex I mutant cybrid cells, 72 h, stronger effect = higher value
# [9] = liver-stage malaria parasite growth inhibition, primary screen, cell-based, HepG2, luciferase luminescence, HepG2 viability (AID 624349; in the data active means parasite load remaining mostly below about 12%, no sharp cut-off; inactive means mostly above about 10%;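 further: 100% = mean of DMSO negative control wells on the same plate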); conditions: P. berghei liver stage in HepG2, luciferase luminescence, concentration not given here; parasite load remaining: stronger effect = lower value; viability: measured here: HepG2 viability without parasites
# [10] = survival rescue of mitochondrial mutant cells in low glucose, primary screen, MELAS cybrids, Rieske KO mouse fibroblasts, CellTiter-Glo (AID 1508586;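 active means mean z-score across replicates of 1.96 or higher in either the MELAS or the Rieske mutant cell line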;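 further: z relative to plate mean and SD of compound and empty wells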)
# [11] = tested on: Aerobactin synthetase IucA (Klebsiella pneumoniae hvKP1); assay: Biochemical IucA enzyme inhibition primary screen of the Spectrum library (AID 1346200; call rule not given here;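 further: 100% = wells without compound and 0% = wells lacking enzyme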); conditions: malachite green pyrophosphate, A620, at 8 µM, stronger effect = lower value
# [12] = polyglutamine-triggered caspase-3 activation inhibitors, cell-based (AID 1583); conditions: polyglutamine-induced caspase-3 activation, cell assay; stronger effect = higher value;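 tested at 10 µM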
# [13] = suppressors of polyQ aggregation in yeast, 75Q-TubU reporter (AID 1593); conditions: Yeast 75Q polyglutamine aggregation reporter
# [14] = rescue of polyQ-huntingtin neuronal dysfunction in worms, whole organism, C. elegans mechanosensory neurons, N-terminal huntingtin (AID 1599); conditions: touch response, stronger effect = higher value
# [15] = inhibitors of mitochondrial cytochrome c release, biochemical, purified mitochondria (AID 1603); conditions: stronger effect = lower value;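 further: mouse liver mitochondria challenged with calcium chloride; signal normalized to the plate average as 100%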
# [16] = inhibitors of polyQ protein aggregation (AID 1604); conditions: polyglutamine-induced protein aggregation inhibition assay; stronger effect = higher value; tested at 2.5 µM
# [17] = enhancers of glutamate uptake in motor neurons, MN-1 cell line (AID 1612); conditions: MN-1 motor neuron cells, stronger effect = higher value;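 further: tested at 1 µM final; 0% = mean of DMSO vehicle wells on each plate; positive means more glutamate uptake than control and negative means less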
# [18] = reducers of polyQ inclusions in PC12 cells, cell-based, NGF-treated PC12, GFPQ80 (AID 1614); conditions: PC12 NGF-treated GFP-polyQ80 inclusion reduction;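 further: lower means fewer inclusions and 0 means no inclusions at all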
# [19] = suppressors of polyglutamine aggregation in yeast, 75Q-TubH (AID 1616); conditions: S. cerevisiae 75Q-TubH polyglutamine aggregation suppression; stronger effect = higher value
# [20] = molecular target: NAD(+) hydrolase SARM1 (Homo sapiens) (UniProt Q6SZW1); assay: SARM1 TIR NADase inhibitors, cell lysate, NAD-Glo luminescence (AID 1508614;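 active means compound whose remaining NAD level is above about 45 nM, limit read from the data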); conditions: SAM-TIR HEK293T lysate NADase, at 1 µM, stronger effect = higher value
# [21] = molecular target: Mitogen-activated protein kinase 7 (Homo sapiens) (UniProt Q13164); assay: ERK5 transactivation activators in reporter cells, primary screen, cell-based, HTS (AID 1508626;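 active means luciferase signal above three times the same-plate solvent-only control wells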;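 further: luciferase driven by Gal4-ERK5 fusion binding five Gal4 sites before minimal TATA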); conditions: HeLa Gal4-ERK5 transactivation, 18 h, at 5 µM, stronger effect = higher value
# [22] = measured here: epithelial PC-3E GFP cell survival
# [23] = measured here: mesenchymal TEM4-18 mCherry cell survival
# [24] = measured here: relative caspase fold change +Dox/-Dox
# [25] = measured here: total cells with miR-34 induction, stronger effect = lower value
# [26] = measured here: total cells without miR-34 induction
# [27] = MELAS cybrid survival, CellTiter-Glo 48 h, stronger effect = higher value
# [28] = Rieske KO mouse fibroblast survival, CellTiter-Glo 72 h
# Chain of Mitogen-activated protein kinase 7 (Homo sapiens) (Q13164 whole entry, looked up, the tested form may be a part): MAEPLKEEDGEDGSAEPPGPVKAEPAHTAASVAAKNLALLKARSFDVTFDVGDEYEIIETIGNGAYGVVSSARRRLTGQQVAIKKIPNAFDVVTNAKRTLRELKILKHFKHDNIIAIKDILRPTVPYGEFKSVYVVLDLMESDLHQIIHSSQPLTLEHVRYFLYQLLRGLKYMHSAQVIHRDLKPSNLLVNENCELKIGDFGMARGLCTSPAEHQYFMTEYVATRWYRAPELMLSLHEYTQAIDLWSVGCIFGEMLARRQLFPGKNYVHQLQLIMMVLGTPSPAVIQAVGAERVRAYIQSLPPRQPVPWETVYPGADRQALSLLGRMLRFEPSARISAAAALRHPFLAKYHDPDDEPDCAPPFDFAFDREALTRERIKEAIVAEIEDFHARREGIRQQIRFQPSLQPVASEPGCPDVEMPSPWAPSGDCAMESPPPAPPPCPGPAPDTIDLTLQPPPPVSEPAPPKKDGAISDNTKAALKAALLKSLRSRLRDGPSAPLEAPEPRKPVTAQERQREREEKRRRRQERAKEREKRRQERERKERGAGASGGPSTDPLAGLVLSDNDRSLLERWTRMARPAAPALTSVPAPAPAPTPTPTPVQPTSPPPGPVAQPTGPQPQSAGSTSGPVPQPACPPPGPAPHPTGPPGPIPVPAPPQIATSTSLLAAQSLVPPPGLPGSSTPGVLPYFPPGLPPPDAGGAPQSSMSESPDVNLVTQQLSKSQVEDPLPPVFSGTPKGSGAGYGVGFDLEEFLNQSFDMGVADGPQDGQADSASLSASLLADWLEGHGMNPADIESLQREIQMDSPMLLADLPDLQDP
# Chain of NAD(+) hydrolase SARM1 (Homo sapiens) (Q6SZW1 whole entry, looked up, the tested form may be a part): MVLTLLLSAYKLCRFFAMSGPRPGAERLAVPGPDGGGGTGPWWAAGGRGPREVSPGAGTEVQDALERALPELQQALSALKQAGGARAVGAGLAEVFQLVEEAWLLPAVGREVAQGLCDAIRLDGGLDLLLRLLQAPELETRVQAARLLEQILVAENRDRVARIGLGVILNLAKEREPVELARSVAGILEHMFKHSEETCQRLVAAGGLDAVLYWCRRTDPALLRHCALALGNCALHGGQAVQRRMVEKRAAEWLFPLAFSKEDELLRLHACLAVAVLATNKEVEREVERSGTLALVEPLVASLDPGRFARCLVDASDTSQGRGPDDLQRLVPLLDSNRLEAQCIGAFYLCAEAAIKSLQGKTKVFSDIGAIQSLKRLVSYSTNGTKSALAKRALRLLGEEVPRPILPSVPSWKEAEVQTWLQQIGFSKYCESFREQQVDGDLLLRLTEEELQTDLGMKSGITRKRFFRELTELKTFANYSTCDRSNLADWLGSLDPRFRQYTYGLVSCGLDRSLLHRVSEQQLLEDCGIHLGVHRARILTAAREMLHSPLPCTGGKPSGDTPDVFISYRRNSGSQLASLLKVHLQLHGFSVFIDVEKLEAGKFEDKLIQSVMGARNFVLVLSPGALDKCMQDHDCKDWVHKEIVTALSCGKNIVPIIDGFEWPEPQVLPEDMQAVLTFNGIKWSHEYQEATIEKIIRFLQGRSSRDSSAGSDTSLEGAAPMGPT
smiles,measurement,setting,value
O=C(O)Cc1cnc[nH]1,period change,[1],0.01 h (inactive)
same,inhibition,[2],-1% (inactive)
same,fluorescence ratio (interference),[3],1 (inactive)
same,red/green cell ratio (normalised),"[4]; counts scaled to control wells, 1 = unselective",0.87 (inactive)
same,normalised cell number,[4]; [22],1.11
same,normalised cell number,[4]; [23],0.97
same,remaining activity,[5],121% (inactive)
same,fold change,[6]; stronger effect = lower value,0.943 (inactive)
same,fold change,[6]; [24],1.63
same,cell count,[6]; [25],10100
same,cell count,[6]; [26],10700
same,outcome,[7],inactive
same,z-score,[8],-0.12 (inactive)
C#CCN(C)C(C)Cc1ccccc1 (stereo unspecified),parasite load remaining,[9],54.6% (inactive) and 61.7% (inactive)
same,viability,[9],101% and 170%
same,red/green cell ratio (normalised),[4],1.02 (inactive)
same,normalised cell number,[4]; [22],1.06
same,normalised cell number,[4]; [23],1.07
same,fold change,[6]; stronger effect = lower value,0.923 (inactive) and 0.946 (inactive) and 0.891 (inactive)
same,fold change,[6]; [24],2.5 and 4.7 and 1.31
same,cell count,[6]; [25],9410 and 12100 and 9880
same,cell count,[6]; [26],10200 and 12800 and 11100
same,z-score,[10]; [27],-0.242 (inactive)
same,z-score,[10]; [28],-0.831
same,z-score,[8],0.995 (inactive) and 0.67 (inactive)
C=C(C)C1CNC(C(=O)O)C1CC(=O)O (stereo unspecified),parasite load remaining,[9],103% (inactive)
same,viability,[9],86.2%
same,red/green cell ratio (normalised),[4],0.79 (inactive)
same,normalised cell number,[4]; [22],0.92
same,normalised cell number,[4]; [23],0.73
same,activity remaining,[11],96.1% (inactive)
CC[C@H]1CN2CCC1C[C@@H]2[C@@H](O)c1ccnc2ccc(OC)cc12 (stereo partly specified),inhibition,[12],-3.48%
same,score,[13],1.22
same,rescue above control,[14],-8.65
same,cytochrome c release ratio,[15],0.67
same,inhibition of aggregation,[16],32.5%
same,glutamate uptake change,[17],1.44%
same,inclusion score,[18],2
same,aggregation suppression score,[19],1.35
same,parasite load remaining,[9],20% (inactive)
same,viability,[9],79.3%
same,red/green cell ratio (normalised),[4],0.99 (inactive)
same,normalised cell number,[4]; [22],1.01
same,normalised cell number,[4]; [23],1
same,activity remaining,[11],117% (inactive)
CC[C@H]1C2CC3[C@@H]4N(C)c5ccccc5[C@]45C[C@@H](C2C5O)N3[C@@H]1O (stereo partly specified),parasite load remaining,[9],88.5% (inactive)
same,viability,[9],73.8%
same,red/green cell ratio (normalised),[4],1.03 (inactive)
same,normalised cell number,[4]; [22],0.98
same,normalised cell number,[4]; [23],1.01
same,activity remaining,[11],112% (inactive)
CC(=O)OCC1=C(C(=O)O)N2C(=O)[C@@H](NC(=O)CCCC(N)C(=O)O)C2SC1 (stereo partly specified),inhibition,[12],10.9%
same,score,[13],1.28
same,cytochrome c release ratio,[15],1.12
same,inhibition of aggregation,[16],39.4%
same,glutamate uptake change,[17],3.72%
same,inclusion score,[18],2
same,aggregation suppression score,[19],1.03
same,parasite load remaining,[9],94.5% (inactive)
same,viability,[9],67%
same,red/green cell ratio (normalised),[4],0.94 (inactive)
same,normalised cell number,[4]; [22],1.04
same,normalised cell number,[4]; [23],0.98
same,activity remaining,[11],111% (inactive)
CC(CC(C(N)=O)(c1ccccc1)c1ccccc1)N(C)C (stereo unspecified),parasite load remaining,[9],59.7% (inactive)
same,viability,[9],166%
same,red/green cell ratio (normalised),[4],0.86 (inactive)
same,normalised cell number,[4]; [22],1.14
same,normalised cell number,[4]; [23],0.99
same,fold change,[6]; stronger effect = lower value,0.911 (inactive)
same,fold change,[6]; [24],5.38
same,cell count,[6]; [25],11900
same,cell count,[6]; [26],13000
same,remaining NAD,[20],10 nM (inactive)
same,luciferase signal,[21],172 AU (inactive)
NC1=NC(=O)N2CC12 (stereo unspecified),red/green cell ratio (normalised),[4],0.74 (inactive)
same,normalised cell number,[4]; [22],1.2
same,normalised cell number,[4]; [23],0.88
same,fold change,[6]; stronger effect = lower value,0.901 (inactive)
same,fold change,[6]; [24],0.97
same,cell count,[6]; [25],8180
same,cell count,[6]; [26],9090
same,remaining NAD,[20],10 nM (inactive)
COC(C)(C)CCC[C@H](C)C/C=C/C(C)=C/C(=O)OC(C)C,red/green cell ratio (normalised),[4],0.86 (inactive)
same,normalised cell number,[4]; [22],1.2
same,normalised cell number,[4]; [23],1.03
same,activity remaining,[11],109% (inactive)
same,luciferase signal,[21],72 AU (inactive)
C[C@H]1O[C@H](OC2[C@@H](O)[C@@H](O)C(O)[C@H](O)[C@H]2O)[C@@H](N)C[C@@H]1N=C(N)C(=O)O (stereo partly specified),parasite load remaining,[9],61.4% (inactive)
same,viability,[9],141%
same,red/green cell ratio (normalised),[4],1.07 (inactive)
same,normalised cell number,[4]; [22],1
same,normalised cell number,[4]; [23],1.07
same,fold change,[6]; stronger effect = lower value,0.847 (inactive)
same,fold change,[6]; [24],1.18
same,cell count,[6]; [25],8950
same,cell count,[6]; [26],10600
same,z-score,[10]; [27],-0.576 (inactive)
same,z-score,[10]; [28],-0.393
same,luciferase signal,[21],128 AU (inactive)
same,z-score,[8],0.075 (inactive)
